# Assay results reported in the supplement of paper PMC6555819.
# Columns and labels:
# Test in all cases: PBM binding z-score (relative to random genomic background probes); higher = stronger binding; sequences stand for … in GC…GCGATTGACAGCGTAGAATGAAGG
# [1] = test system: RARb homodimer (NR concentration 270 nM)
# In short: (§1)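 Scanned fluorescence from custom Agilent 4×180K protein-binding microarrays was regression-normalized. Binding z-scores use random background probes as reference. Ligand-free nuclear receptor dimers were incubated on the arrays for 1 h and detected with antibodies against each partner (one per run).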
# [2] = test system: RARg:RXRa (NR concentration 270 nM, RXRa partner concentration 90 nM)
# In short: as §1
# [3] = test system: RARg homodimer (NR concentration 270 nM)
# In short: as §1
# [4] = test system: RXRa DBDmut IVT, anti-RXR (DBD mutation: RXRa K156A/R161A, NR concentration 90 nM)
# In short: as §1
# [5] = test system: RXRa homodimer (NR concentration 180 nM)
# In short: as §1
# [6] = test system: THRa:RXRa (NR concentration 90 nM, RXRa partner concentration 90 nM)
# In short: as §1
# [7] = test system: THRa homodimer (NR concentration 90 nM)
# In short: as §1
# [8] = test system: VDR homodimer (NR concentration 270 nM)
# In short: as §1
Sequence,PBM binding z-score [1],PBM binding z-score [2],PBM binding z-score [3],PBM binding z-score [4],PBM binding z-score [5],PBM binding z-score [6],PBM binding z-score [7],PBM binding z-score [8]
ATCTCTAGGTAACATGTTCAGTGAAAGAGAGGAC,0.187,0.668,0.705,0.0522,0.565,1.04,0.541,-0.0529
CCTCGGAGGACAACGGGAGGTCAGAGCTGCCAGA,3.43,3.93,3.4,-0.419,1.76,3.04,1.32,1.08
ACTATTAGTTGACTTAGGGCACCCGATACGACGC,0.58,0.574,0.897,0.79,0.316,0.993,0.664,0.399
TCATCTAGGTAAAAGGTGAAAGTCGGTGTGGTAA,2.04,1.82,0.925,1.24,2.84,1.99,0.446,0.293
ATCTCGAGGTAACCAAGTTCAGTGAATGCCGAAC,1.62,0.86,1.02,0.865,0.825,2.41,0.867,3.01
CGAACGAGGGCATGAGTTGATAGCAAATGCCGAT,0.843,1.54,2,2.58,1.17,1.48,-0.132,2.02
CGTCCAAGGTCATAGGAGGTCAGTGCAGACAGAT,4.94,6.63,6.9,4,6.32,5.34,2.96,4.88
TGAATGAGGTTGTAAGATCAGGGAACGTTGCAAA,-0.435,-0.0347,0.0621,-0.583,0.396,0.192,-0.364,-0.21
ACTATTAGTTGCCTTAGGGCAACCGATACGACGC,0.893,0.429,0.732,0.351,0.447,1.46,0.815,0.176
TCGAGCAGGTTAGGGGCATTCAGAATGGCGTCGA,0.54,0.286,0.148,-0.111,0.719,0.723,-0.36,0.474
TCTGCTAGGTCAACGATGGTCAGGTAATCTGCTA,3.36,4.2,5.52,1.12,3.11,3.09,1.34,-0.177
ACTATTAGTTGAGACGAGGGCAACCAATAGGTTG,1.29,0.956,0.987,0.665,0.753,2.89,0.217,0.676
GTACCAAGGTGAATAGGTCGTTTATGAGTAGGCG,1.75,2.69,1.2,0.0866,2,1.95,0.576,0.299
GCTGCTAGGTCAGGTTGGTCAGGTAACGGGTACG,2.89,2.59,3.55,0.37,1.06,2.32,2.02,0.789
CCTAGCAGGCCAGGGTCACGCAAGCATTTCGCTT,3.51,4.73,3.74,0.0811,5.81,3.6,1.62,1.53
GCATATAGGTAATACACGGTGAAAGTCCGATTGT,0.0641,0.309,0.397,0.18,0.407,1.23,-0.424,0.0175
ACAGACAGGTGGGTGAAGGTAACTCAGCTGGACG,0.378,0.052,0.248,-0.598,0.193,0.52,-0.174,-0.176
AGTCAAAGTTCACTGGGTAACGTAAGATTCAGCT,3.82,5.43,5.94,4.4,4.47,1.92,-0.189,4.09
AATACAGGGTCACTAAGCCAGAGTAGGTACGAAT,3.03,5.07,4.83,2.77,5.39,3.33,1.13,2.35

Sequence,PBM binding z-score [1],PBM binding z-score [2],PBM binding z-score [3],PBM binding z-score [4],PBM binding z-score [5],PBM binding z-score [6],PBM binding z-score [7],PBM binding z-score [8]
CAAACTAGGTCACAGAGGTCAAAGTACGTGCGTA,5.51,7.48,7.65,3.46,7.8,4.75,2.64,6.77
CTCGAAAGGTCGTGCGCAGGTGAGTATACCAAAC,2.93,5.81,3.83,1.76,5.1,3.58,0.11,0.912
CATAAAGGGTCAGCTAGGCCAGAGTAGGGACGGC,4.09,5.41,6.23,1.52,4.42,2.65,0.204,0.783
CCTGCTAGGTCATGGTCATCTAATCTACAGTATG,3.47,4,4.75,1.78,2.78,3.08,1.52,0.674
ATCGACAGGTCGTGAGGTGAGTATACAGAAAGGC,1.39,2.07,1.67,0.0757,2.17,2.38,1.28,0.435
CGGAGTAGGTTATGGGGCATTCAGGCAACGGTGA,1.26,0.544,0.721,-0.446,0.668,0.705,0.801,0.416
GTACCAAGGTGAATAGGTCGTTGTTGAGTAGGCG,1.89,2.4,1.05,0.135,1.64,1.81,0.601,0.168
ATCTCTTGGTAAGACTCAGTTCAGTGAAGAACGC,0.908,0.084,0.186,0.852,-0.0369,0.736,1.13,1.76
ATCTCTAGGTATAGATAGTTCAGTGAATGCAAAT,0.907,0.662,0.781,0.321,0.447,0.433,-0.135,0.864
CGAACGAGGGCATAAGTTGATAGCAAATGCCGAT,0.864,1.23,1.25,2.53,0.665,0.587,-0.473,1.04
ATCTCTAGGTATAGTTCAGTGAAAGATCGATAGA,1.4,0.857,1,0.996,0.686,0.473,0.453,1.12
ACAGACAGGTGATGAAGGTATCTCAGGCTATCAT,0.276,0.119,0.27,-0.321,0.203,0.741,-0.068,-0.586
AGAATGAGATTATTAAGATCAGGGAATTGCGGTC,-0.433,-0.202,0.0706,-0.35,-0.434,-0.315,-0.66,-0.308
TCAAATAGGTAAACAGGTGAAAGTCCGTAAGTTA,0.737,0.645,0.221,1.46,1.15,0.783,0.141,0.236
CGTCCAATGTCAATGCTAGGTCAGTGAAAGCATT,2.73,3.07,1.98,0.448,0.676,2.23,0.915,0.181
CCAGACAGGTGATAGGTAACTCAGTCTGGTACGC,0.0377,0.156,0.068,-0.237,0.368,-0.116,-0.179,-0.505
ATCTCTAGGCAACCAAGTTCAGTGAATGCCGAAC,1.25,0.473,0.591,0.688,0.505,0.9,-0.255,2.3
ATCTCTAGGTAAGACTCAGTTCAATGAAGAACGC,0.915,0.919,0.623,0.822,0.539,1.29,0.873,2.32
AGTCAAAGTTCACCTAGGTAACGTAAGATATGCT,4.16,5.65,6.29,4.26,4.86,3.51,0.406,3.86

Sequence,PBM binding z-score [1],PBM binding z-score [2],PBM binding z-score [3],PBM binding z-score [4],PBM binding z-score [5],PBM binding z-score [6],PBM binding z-score [7],PBM binding z-score [8]
TCTTGTAGATCAGCAGGTTAAGAGAGCTGGCCAA,-0.156,-0.1,-0.407,0.292,0.367,-0.0987,-0.325,-0.364
TCTTGCAGATCAATAGAGGTTAAGAAAGTGCGCT,1.01,0.797,0.305,0.292,1.37,2.42,-0.532,-0.0844
CCGACTGGGGCAAAGGTTACAATACTCAGTACGA,2.22,3.61,2.01,0.382,4.11,1.8,-0.161,0.239
TCCTGTAGATCAAGCAGGTTAAGAAAGCCTGAGT,0.0843,-0.142,-0.295,0.428,0.45,0.254,-0.566,0.241
TAGCCTGGGTCAGATCGGGCCAGTATACGCTATA,1.61,2.42,2.86,-1.34,1.46,4.11,-0.483,-1.02
TCTCGTAGATCAAAGGTTAAGAAAGCCGAAGCCT,1.36,1.65,0.587,0.764,2.94,1.14,-0.441,0.265
ACTATTAGTTGACTTAGGGCAACCAATACGACGC,1.15,0.838,0.945,0.699,0.621,1.66,0.216,0.251
CGTCCAAGGACAAGGTCAGTGAAAGAGACTCGAA,3.32,3.17,3.98,1.46,2.22,3.63,2.39,0.725
CGTCAAAGTTTAAGGTAACGTAACAGAAAGCAGC,0.852,0.923,1.7,1.29,0.482,3.1,3.1,-0.0381
TTACCAAGGTGACGGTCGTTGATCCCTCTGTAGA,1.18,0.607,0.608,-0.779,0.836,2.01,0.865,-0.245
CCTTCTAGGTCAATGGTCAGCTAAAGCAGCTCGC,2.97,3.53,4.58,1.88,2.35,2.71,1.37,0.249
CTCGAAAGGTCGTGTTCAGGTGAGTATACCAAAC,2.87,4.55,3.44,2.35,4.3,4.17,1.16,1.16
CCTAGCAGGCCAATCTGGGTCTCTCAAGGCTTGA,-0.52,-0.494,-0.505,-0.243,-0.68,0.975,-0.574,-0.65
ATCTCTAGGTGAAGTTCAGTGAAAGATCGATAGA,1.53,1.3,1.46,0.512,0.437,1.19,0.0183,0.509
CGAACTAGGTCACAGAGGTCAAAGTCCGTGCGTA,5.38,7.57,7.52,3.54,8.15,4.58,2.83,6.98
ACAGACAGGCGAGTGAAGGTAACTCAGCTGGACG,-0.318,-0.0341,-0.0147,-0.699,0.296,0.0808,-0.312,-0.484
CTCGAAAGGTCGGTTGAGGTGTGTATACGGATAA,1.73,2.34,2.27,0.858,1.74,3.69,-0.0744,0.415
ATCTCTAGGTAAGACTCAGTTCGGTGAAGAACGC,0.505,0.0648,0.192,0.349,-0.00788,0.483,0.697,0.648
CAAACTCGGTCAAGGTCAAAGTCGGTTTGTGCCA,4.47,5.26,5.55,2.48,4.82,4,3.53,4.43
